Drawing on PubChem BioAssay (NCATS), this text covers outcome and Potency for 18 molecules.

Inconclusive results are not listed. Calls of active or inactive are those of the source. Calls come from the whole dose curve; as a rule, active = well fitted curve in the direction sought with a large enough effect; inconclusive = small, poorly fitted or top-dose-only effect, or another doubt; inactive = no such curve, though single readings can be large; an effect the other way counts as inactive or inconclusive.

The nature of experiment [1]: Confirmation and Secondary Assay for Modulators of Hemoglobin Beta Chain Splicing at IVS2 705 locus (AID 930).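 Note: HeLa cells stably expressing the EGFP-705 splicing reporter; GFP fluorescence per well restored by corrected splicing of the IVS2-705 intron in EGFP; series mostly up to about 46 µM.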 In short, it runs like this: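 Read-out: total peak GFP fluorescence per well (488 nm excitation, 500-520 nm emission) by laser-scanning cytometry. Cells: HeLa EGFP-705 splicing reporter, 2 days compound exposure in Optimem/2% FCS.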
Experiment [2] can be described thus: Cell Viability - LYMP2-001 (AID 921). Note: nearly all actives have a fitted effect of over 70% in size. Note: potency is the fitted concentration of half-maximal effect. In short, it runs like this: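 CellTiter-Glo luminescence (intracellular ATP) after 24 hr compound exposure at 37 C, 2500 lymphoblastoid cells/well in complete medium. AC50 fitted with standard Hill equation; tetraoctylammonium bromide positive control.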
A short description of experiment [3]: MultiTox-Fluor Cytotoxicity Assay - LYMP1-001 - Dead Cells (AID 946). Note: potency is the fitted concentration of half-maximal effect. In short, it runs like this: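 Cytotoxicity as increased dead-cell protease fluorescence (bis-AAF-R110, 485/520 nm), read 60 min after MultiTox-Fluor reagent. Human lymphoblastoid line exposed 16 h; Hill-fitted AC50, with DMSO as 0% and 15 uM tetraoctylammonium bromide as 100%.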
A short description of experiment [4]: MultiTox-Fluor Cytotoxicity Assay - LYMP1-001 - Live Cells (AID 947). Note: potency is the fitted concentration of half-maximal effect.
The nature of experiment [5]: Cell Viability - LYMP1-002 - Assay at 16 hr (AID 948). Note: potency is the fitted concentration of half-maximal effect. In short, it runs like this:
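LYMP1-002 human lymphoblastoid cells, 2500/well; 5 hr 37 C; cpd 16 hr 37 C; CellTiter-Glo 30 min RT; luminescence (ATP). Concentration-response, Hill-fit AC50. Pos ctrl tetraoctylammonium bromide.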

A short description of experiment [6]: MultiTox-Fluor Cytotoxicity Assay - LYMP1-002 - Live Cells (AID 955).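 Note: cells exposed to compound for 16 hours.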 Note: potency is the fitted concentration of half-maximal effect. In short, it runs like this: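 In this qHTS viability format, lymphoblastoid cells (LYMP1-002, human) received compound for 16 hr at 37 C. Fluorogenic GF-AFC cleavage by viable cells was detected at 405/510 nm after 1 h at room temperature.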
Experiment [7] is described as follows: MultiTox-Fluor Cytotoxicity Assay - LYMP1-002 - Dead Cells (AID 960). Note: nearly all actives have a fitted effect of over 60% in size. Note: potency is the fitted concentration of half-maximal effect. The method, boiled down: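 Concentration-dependent increases in membrane-leaked protease activity are quantified in LYMP1-002 cells after 16 hr treatment; values are normalized against DMSO and tetraoctylammonium bromide (15 uM) controls and AC50 derived by Hill modeling.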
The nature of experiment [8]: MultiTox-Fluor Cytotoxicity Assay - LYMP1-003 - Dead Cells (AID 961). Note: nearly all actives have a fitted effect of over 70% in size. Note: potency is the fitted concentration of half-maximal effect. The method, boiled down:
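Dead-cell protease release, detected as bis-AAF-R110 fluorescence at 485/520 nm, was measured in LYMP1-003 cells after 16 h compound treatment at 37 C. AC50 values came from Hill-modeled qHTS curves normalized to DMSO (0%) and 15 uM tetraoctylammonium bromide (100%).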

Experiment [9] in a line: MultiTox-Fluor Cytotoxicity Assay - LYMP1-003 - Live Cells (AID 962).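 Note: cells exposed to compound for 16 hours at 37 °C.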 Note: potency is the fitted concentration of half-maximal effect. In short, it runs like this:
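Human lymphoblastoid line LYMP1-003 in complete culture medium, treated 16 hr with titrated compounds. Viable cells quantified via cell-permeant GF-AFC substrate fluorescence; AC50 derived by Hill fitting.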

The nature of experiment [10]: Cell Viability - LYMP1-003 - Assay at 24 hr (AID 963). Note: potency is the fitted concentration of half-maximal effect. The method, boiled down:
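The lymphoblastoid line was treated with titrated compounds for 24 hours, and viable cell number estimated from luciferase-based ATP luminescence.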

Experiment [11] in a line: Cell Viability - LYMP1-003 - Assay at 40 hr (AID 964). Note: nearly all actives have a fitted effect of over 60% in size. Note: potency is the fitted concentration of half-maximal effect. In short, it runs like this:
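Acute toxicity is scored as a concentration-dependent loss of intracellular ATP in LYMP1-003 cells (2500/well, complete medium) after 40 hr at 37 C, measured by CellTiter-Glo luminescence; AC50 values derive from standard Hill modelling.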

A short description of experiment [12]: Cell Viability - LYMP2-003 (AID 965).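 Note: cells exposed to compounds for 24 h before reading; nearly all actives have a fitted effect of over 50% in size.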 Note: potency is the fitted concentration of half-maximal effect. In short, it runs like this: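 CellTiter-Glo luminescence (cellular ATP) after 24 h compound exposure at 37 C in complete medium; 2500 cells/well, 5 h settling beforehand. Concentration-response fitted to standard Hill equation for AC50. Tetraoctylammonium bromide served as positive control.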
Experiment [13] in a line: Cell Viability - LYMP2-004 (AID 966). Note: nearly all actives have a fitted effect of over 65% in size. Note: potency is the fitted concentration of half-maximal effect. In short, it runs like this: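 Viable-cell number estimated from ATP luminescence (CellTiter-Glo) in 2500 human lymphoblastoid cells/well after 24 hr at 37 C with compound. AC50 fitted to the standard Hill equation.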
The nature of experiment [14]: Cell Viability - LYMP2-005 (AID 967). Note: potency is the fitted concentration of half-maximal effect. The method, boiled down:
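Steps: seed 2500 LYMP2-005 cells/well, incubate 5 h at 37 C, add compound, incubate 24 h at 37 C, add CellTiter-Glo, wait 30 min at RT, read luminescence. Concentration-response data fitted to Hill equation for AC50.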

On to `CC(=O)Nc1c(I)cc(I)c(C(=O)O)c1I`, for which the molecule was called inactive in experiment [1].
As for `O=C(O)CCCCC(=O)O`, the Potency entry in experiment [2], in experiment [3], in experiment [4], in experiment [5], in experiment [6] and in experiment [7] was “inactive” each time. For the same molecule, the Potency entry in [8], in experiment [9], in experiment [10], in [11], in experiment [12] and in experiment [13] was “inactive” throughout. The Potency result in experiment [14] was “inactive”.
`CCOc1ccc(Cc2nccc3cc(OCC)c(OCC)cc23)cc1OCC`: the molecule was classed as inactive in [1].
Turning to `CC(C)(C)CC(C)(C)c1ccc(OCCOCC[N+](C)(C)Cc2ccccc2)cc1`, the Potency was 20 µM (active) in experiment [2]; 50.1 µM (active) in experiment [5]; 50.1 µM (active) in experiment [10]; 31.6 µM (active) in experiment [11]; 39.8 µM (active) in experiment [12]; 39.8 µM (active) in [13]. Moreover, the molecule was called inactive in experiment [1].
In the case of `Cc1ccc(C(=O)C(C)CN2CCCCC2)cc1` (stereo unspecified), in experiment [1], the result was inactive.
Same read-out and setting: the value for `CC(C)(Oc1ccc(Cl)cc1)C(=O)O` was “inactive”.
Consider `CCOc1ccc2nc3cc(N)ccc3c(N)c2c1`, for which the outcome in experiment [1] was inactive.
For `C=CCc1ccc(O)c(OC)c1`, the Potency result in experiment [2], in experiment [3], in experiment [4], in experiment [5], in [6] and in experiment [7] was “inactive” throughout. Moreover, the Potency entry in experiment [8], in experiment [9], in experiment [10], in [11], in [12] and in [13] was “inactive” throughout. For the same molecule, the Potency result in [14] was “inactive”. Besides, the molecule was called inactive in experiment [1].
With `Oc1c(I)cc(Cl)c2cccnc12`, the Potency in experiment [2] was 39.8 µM (active); in experiment [7], 31.6 µM (active); in [11], 39.8 µM (active). Besides, the molecule was called inactive in experiment [1]. Moreover, the Potency result in [3] was “inactive”.
On to `NC(=NCCCCCCN=C(N)/N=C(\N)Nc1ccc(Cl)cc1)/N=C(\N)Nc1ccc(Cl)cc1`, for which the Potency in experiment [2] was 39.8 µM (active); in [3], 50.1 µM (active); in experiment [4] it was 39.8 µM (active); in experiment [5] it was 50.1 µM (active); in experiment [6], 15.8 µM (active); in experiment [8], 31.6 µM (active). Moreover, the Potency was 50.1 µM (active) in [9], 50.1 µM (active) in experiment [10] and 31.6 µM (active) in [11]. Besides, in [1], the molecule was called inactive.
With `CC(O)C(=O)O` (stereo unspecified), the Potency result in [2], in experiment [3], in experiment [4], in experiment [5], in experiment [6] and in experiment [7] was “inactive” throughout. For the same molecule, the Potency entry in experiment [8], in [9], in [10], in experiment [11], in experiment [12] and in experiment [13] was “inactive” throughout. Further, in [14], the Potency entry is “inactive”.
With `COc1cccc2c1C(=O)c1c(O)c3c(c(O)c1C2=O)C[C@@](O)(C(C)=O)C[C@@H]3O[C@H]1C[C@H](N)[C@H](O)[C@H](C)O1`, the Potency in [2] is 1.58 µM (active); in [3], 0.501 µM (active); in experiment [4], 0.631 µM (active); in experiment [5] it was 0.794 µM (active); in [6], 3.98 µM (active); in experiment [7] it was 12.6 µM (active). Further, the Potency in experiment [8] is 1 µM (active); in [9], 0.501 µM (active); in experiment [10], 1 µM (active); in experiment [11] it was 0.398 µM (active); in experiment [12], 0.316 µM (active); in experiment [14], 0.158 µM (active).
For the molecule `CC(=O)O[C@]1(C(C)=O)CC[C@H]2[C@@H]3C[C@H](C)C4=CC(=O)CC[C@]4(C)[C@H]3CC[C@@]21C`, the Potency in experiment [2] and in [13] was 31.6 µM (active) each time. Further, the Potency entry in [3], in [4], in [5], in experiment [6], in experiment [7] and in experiment [8] was “inactive” in each case. Moreover, the Potency entry in [9], in [10] and in experiment [11] was “inactive” throughout.
As to `C/C=C(/C(=C/C)c1ccc(O)cc1)c1ccc(O)cc1`, the outcome in experiment [1] was inactive.
Take `O=C1OC(c2ccc(O)cc2)(c2ccc(O)cc2)c2ccccc21`: the Potency result in experiment [2], in [3], in [5], in experiment [6], in [8] and in experiment [9] was “inactive” throughout. Further, the Potency entry in [10], in experiment [11], in [12], in experiment [13] and in experiment [14] was “inactive” each time. In addition, the call in [1] was inactive. In addition, the Potency in experiment [7] is 15.8 µM (active).
As to `CN(C)CC/C=C1\c2ccccc2Sc2ccc(Cl)cc21`, the molecule was called inactive in experiment [1].
For `CC(=O)Oc1ccc(C(c2ccc(OC(C)=O)cc2)c2ccccn2)cc1`, the Potency entry in experiment [2], in [3], in [4], in [5], in experiment [6] and in [7] was “inactive” each time. For the same molecule, the Potency entry in experiment [8], in experiment [9], in experiment [10], in experiment [11], in [12] and in experiment [13] was “inactive” each time. Moreover, the Potency entry in [14] is “inactive”. Moreover, the call in [1] was inactive.
With `Oc1c(Cl)cc(Cl)cc1Sc1cc(Cl)cc(Cl)c1O`, the Potency in experiment [2] and in experiment [11] was 39.8 µM (active) throughout. In [1], the outcome was inactive. Further, the Potency entry in experiment [3], in experiment [4], in [5], in experiment [6], in [7] and in experiment [8] was “inactive” throughout. For the same molecule, the Potency result in [9], in experiment [10] and in experiment [14] was “inactive” throughout.
